# RmlC RmlD mix: RmlC/RmlD inhibition, mixture screen; 0.39% of 110,000 active; AID 1532; inhibition, % at 5.5 µM; RmlC/RmlD coupled enzyme inhibition, 384-well mixture HTS; in the data active = inhibition above about 30%, passing the limit was not always enough
# YopH inh: blocks Yersinia enterocolitica YopH tyrosine phosphatase; fluorescence Ex485/Em525; 0.16% of 140,000 active; inhibition, % (test concentration not listed); AID 898; in the data active = inhibition above about 50%
# RmlCD artifact: RmlC/RmlD fluorescence artifact, counter-screen. shares compounds with RmlC RmlD mix. RmlC/RmlD assay fluorescence artifact counter-screen. calls only. 96% of 360 active. AID 1696; call rule not given here;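 also: compound alone with no enzyme and no substrates present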
# * = called active by the depositor; i = inactive; / = no result given; + = active, no number. Only some compounds are listed: those with a hit (about 0.44% of all), similar ones and a draw of the others.
SMILES,RmlC RmlD mix,YopH inh,RmlCD artifact
COCCCn1c(=N)c(C(=O)NCc2ccc3c(c2)OCO3)cc2c(=O)n3ccccc3nc21,19.7,-36.6,/
CCOC(=O)C[C@H]1c2ccccc2S(=O)(=O)N1Cc1cccc(C(F)(F)F)c1,-14.4,/,/
CN(C)CCCNS(=O)(=O)c1ccc(N2CCC(c3ccc(Cl)cc3)=N2)cc1,93.2*,-13.7,+
Cn1c(CSCc2ccc(Cl)cc2)nnc1SCC(=O)Nc1nc2ccccc2s1,-4.7,-23.1,/
CCOC(=O)c1c(NC(=O)CN2CCCc3ccccc32)sc(C)c1CC,/,-20.0,/
CC(C)OC(=O)CC(=O)CSc1nc2c(cc1C#N)CCCCC2,+,16.8,+
CCOc1ccc(N=C(/C(C(=O)C(=O)N2CCOCC2)=C(\O)c2ccccc2)c2ccccc2)cc1,/,-6.1,/
CN(C(=O)c1cccnc1)c1nnc(-c2ccccn2)s1,42.5*,-33.2,+
CC(=O)Nc1nc2nc(-c3ccccc3)cc(-c3ccccc3)n2n1,18.3,-41.6,/
O=C(c1ccco1)N1CCCC(c2nc(-c3ccc(S(=O)(=O)NCc4ccccc4)cc3)no2)C1 (stereo not given),/,-23.0,/
Cn1c(-c2cc3ccc(OC(=O)C(C)(C)C)cc3oc2=O)nc2ccccc21,-40.7,-8.9,/
COc1cc2[nH]c(=O)n(CCC(=O)N3CC=C(c4ccccc4)CC3)c(=O)c2cc1OC,-14.4,-25.8,/
N#Cc1nn(-c2ccccc2)nc1N1CCCCC1,0.5,-27.0,/
CCN(CC)CCNC(=O)Cc1c(C(=O)O)n(C)c2ccccc12,5.1,-12.0,/
Cc1cc(C)c(S(=O)(=O)ON2C(=O)c3ccccc3C2=O)cc1C,146.4*,-30.3,+
COc1ccc2cc(CN(Cc3cccs3)Cc3nnnn3Cc3ccccc3)c(=O)[nH]c2c1,0.4,-9.6,/
COc1cc(OC)cc(C(C(=O)NCc2ccccc2)N(Cc2ccco2)C(=O)c2ccno2)c1 (stereo not given),-7.0,-33.0,/
O=C1OC(c2ccc(Cl)cc2)/C(=C(/O)c2ccccc2)C1=O (stereo not given),-9.1,-0.1,/
Cc1ccc(-n2c(=O)c(C#N)cc3c(=O)n4ccccc4nc32)cc1,/,-28.4,/
Nc1nc(NC(=O)c2ccccc2)nn1-c1ccccc1,/,-27.6,/
COCCCn1c(=N)c(C(=O)NC2CCCCC2)cc2c(=O)n3ccccc3nc21,49.4*,6.7,+
O=C(Nc1ccc2oc(-c3ccc4ccccc4c3)nc2c1)c1ccc2c(c1)OCCO2,36.4*,-4.1,+
Cn1c(C(=O)NCC2CCCO2)cc2c(=O)n(C)c3ccccc3c21 (stereo not given),-3.9,-24.7,/
N#Cc1cc2c(nc1SCC(=O)N1CCOCC1)CCCCC2,-12.1,-5.7,/
CC(C)CC(=O)NC(=S)Nc1ccccc1C(=O)Nc1ccccc1,-6.1,-17.3,/
SMILES,RmlC RmlD mix,YopH inh,RmlCD artifact
COC(=O)/C(=C/Nc1cccc2ccccc12)[N+](=O)[O-],158.0*,-16.7,+
Nc1nnnn1/N=C/c1cccc(O)c1,/,-27.0,/
COCCCn1cnc2oc3nc4ccccc4nc3c2c1=O,50.1*,-11.2,+
COc1cccc(-c2cc(C(F)(F)F)n3nc(N)nc3n2)c1,14.0,-4.5,/
CCn1c(=N)c(C(N)=O)cc2c(=O)n3cccc(C)c3nc21,/,-4.7,/
COc1cc(/C=C2/C(=N)N3C=CSC3=NC2=O)ccc1OCCCOc1ccccc1C,12.7,-9.5,/
Cc1nc2sc(C(c3ccccc3)N3CCN(c4ccccc4F)CC3)c(O)n2n1 (stereo not given),9.4,-11.6,/
CS(=O)(=O)N1CCN(c2c(Cl)cccc2[N+](=O)[O-])CC1,-3.2,-19.6,/
C=CCn1c(SCC(=O)NCc2ccco2)nc2sc3c(c2c1=O)CCCC3,-13.4,-28.9,/
Cc1cccn2c(=O)c3cc(C(=O)NC4CCCC4)c(=N)n(C4CCCC4)c3nc12,79.0*,-20.8,+
CCOC(=O)c1c(C)n(C)c2ccc(OC(=O)c3ccco3)cc12,6.6,-2.0,/
COc1ccc2c(C)cc(=O)oc2c1C,-3.9,-31.9,/
O=C1CCC(=O)N1c1nc2nc(-c3ccccc3)cc(-c3ccccc3)n2n1,103.4*,-35.7,+
COC(=O)c1cc(OC)c(OC)cc1NC(=O)c1ccc(C)o1,-26.0,-36.3,/
O=C(Nc1nc(NC(=O)c2ccco2)n(-c2ccccc2)n1)c1ccccc1,138.3*,-28.5,+
Cc1cc(-c2nc3ncccc3o2)ccc1N,68.8*,-18.4,+
COc1cc2[nH]c(=O)n(CCCC(=O)N3CC=C(c4ccccc4)CC3)c(=O)c2cc1OC,52.4*,-40.9,i
CCOCC(=O)Nc1c(C(=O)Nc2ccccc2OC)oc2ccccc12,-19.3,-45.5,/
COC(=O)c1cc2c(=O)n3ccccc3nc2n(C(C)C)c1=N,/,-32.3,/
CC1CCCN(CCCNC(=O)c2coc3nc4ccccc4nc23)C1 (stereo not given),139.6*,10.5,+
Nc1nc(-c2ccc3ccccc3c2)c(C2(O)C(=O)Nc3c(Br)cc(F)cc32)s1 (stereo not given),7.6,-24.6,/
Nc1c(S(=O)(=O)c2cccs2)c2nc3ccccc3nc2n1CC1CCCO1 (stereo not given),52.8*,-24.3,+
CCOC(=O)Nc1nnc(CCc2ccccc2)s1,5.4,-31.4,/
CSc1ccc(/C=N/n2nnnc2N)cc1,69.0*,-28.7,+
Nc1cc(-c2nc3ncccc3o2)ccc1Cl,44.5,-10.3,/
SMILES,RmlC RmlD mix,YopH inh,RmlCD artifact
COc1cc(=O)n(C)c2cc(N(C)C)ccc12,79.8*,25.6,+
CC(C)C(=O)NC(=S)Nc1ccc(S(=O)(=O)N2CCN(C)CC2)cc1,/,-26.9,/
Cc1ccc(NC(=O)c2sc3nc[nH]c(=O)c3c2C)c(C)c1,3.0,-26.2,/
CCOC(=O)CC(=O)CSc1nc2c(c(-c3cccs3)c1C#N)CCC2,/,3.3,/
CN(C)c1ccc(/C=N/N=C2/NC(=O)/C(=C/c3ccc([N+](=O)[O-])cc3)S2)cc1,/,-15.8,/
O=S(=O)(c1ccc(N2CCC(c3ccc(Cl)cc3)=N2)cc1)N(CCO)CCO,39.5*,4.8,+
Cc1nc(-c2ccccc2)sc1C1(C)CC(c2ccc(OC(F)(F)F)cc2)=NO1 (stereo not given),-1.1,/,/
Cc1cc(C(=O)NCCCn2ccnc2)cs1,-11.2,-0.6,/
Cc1ccc(NC(=S)N/N=C/c2ccc([N+](=O)[O-])s2)cc1,/,-22.7,/
Cc1cc(=O)oc2cc(OC(=O)CCN3C(=O)c4ccccc4C3=O)ccc12,/,-25.8,+
CC1=CC(c2ccc(Cl)cc2)n2nc(NS(=O)(=O)c3ccc(C)cc3)nc2N1 (stereo not given),22.3,-16.3,/
CCNC(=O)/C(C#N)=C/c1c(N2CCN(Cc3ccc4c(c3)OCO4)CC2)nc2c(C)cccn2c1=O,/,10.7,/
CCOC(=O)/C(=C\c1cn(C)c2ccccc12)[N+](=O)[O-],/,1.1,/
c1ccc(Cn2ccc(-c3cnc(-c4ccccc4)s3)n2)cc1,-45.8,-10.1,/
CCc1ccc(-c2cc(C(F)(F)F)n3nc(C(=O)Nc4cnn(Cc5ccccc5C)c4)cc3n2)s1,+,-27.7,+
COc1ccc(C2Nc3ccccc3C(=O)N2O)cc1CN1CCOCC1 (stereo not given),/,-18.6,/
C#CCOCCOCCOCCNc1nc(N2CCN(C(=O)[C@H](CCC(=O)O)n3cc(C(N)CC(C)C)nn3)CC2)nc(N2CCN(C(=O)[C@H](CCC(=O)O)n3cc(C(N)CC(C)C)nn3)CC2)n1 (stereo not given in full),-5.6,/,/
COc1ccc(-c2cc(C(F)(F)F)n3nc(N)nc3n2)cc1,75.3*,-13.5,+
CCn1c(COc2cccc(C)c2C)nnc1SCC(=O)N1CCN(c2ccc(OC)cc2)CC1,-9.9,-36.2,/

# Screens: PubChem BioAssay, several laboratories
